High-throughput results from PubChem BioAssay.
Platelet DG rel – platelet dense granule release activity | inhibition, %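 (compounds screened at 7.5 µM in platelet-rich plasma)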 | human platelet-rich plasma, SFLLRN dense granule ATP release, luminescence | actives 0.22% (n = 300,000);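 active = mean replicate score, as percent of positive control, at or above 50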
NTR1 ag – activates human neurotensin receptor 1 | P30989 | NTR1-U2OS beta-arrestin-GFP spot imaging, agonist mode | activation, % at 20 µM | actives 0.17% (n = 330,000) | AID 493036;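 active = activation at or above 40% of the spot to cytoplasm intensity ratio, with at least 20 cells analyzed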
Target sequence (P30989 whole entry, looked up): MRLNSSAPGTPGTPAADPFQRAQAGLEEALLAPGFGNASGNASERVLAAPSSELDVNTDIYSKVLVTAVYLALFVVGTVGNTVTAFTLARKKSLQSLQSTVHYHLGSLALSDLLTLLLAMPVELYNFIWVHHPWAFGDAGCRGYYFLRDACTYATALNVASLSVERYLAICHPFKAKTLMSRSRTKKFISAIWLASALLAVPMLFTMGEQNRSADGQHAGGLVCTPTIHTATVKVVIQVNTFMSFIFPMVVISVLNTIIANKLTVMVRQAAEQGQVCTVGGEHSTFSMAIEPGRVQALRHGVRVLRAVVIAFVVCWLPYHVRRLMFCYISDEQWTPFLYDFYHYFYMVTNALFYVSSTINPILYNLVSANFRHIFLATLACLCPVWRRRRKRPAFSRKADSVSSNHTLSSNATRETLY
HIF act – HIF pathway transcriptional activation; AID 1910; U2OS HRE-luciferase reporter, luminescence; normalized: DMSO 0%, desferrioxamine 100%; actives 0.32% (n = 300,000); activation, % at 7.5 µM (by protocol);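 active = mean activation of at least 10% of the iron chelator positive control signal, with at least half of replicates also reaching 10%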
Numbers stand for hits. In the library only some 0.63% were active in any assay of this set; here they are far more common.

What do the screens show for `O=C(Nc1ncccc1O)c1ccc2c(c1)OCO2`?
Platelet DG rel: inactive; NTR1 ag: inactive; HIF act: 9.7

Results for CCOC(=O)c1sc(NC(=S)NC(=O)C2CC2)cc1C ?
Platelet DG rel: inactive; NTR1 ag: inactive; HIF act: 72.1

Results for COc1ccc(C2(C)NC(=O)N(CC(=O)Nc3ccc4c(c3)CCC4)C2=O)cc1OC (stereo not given) ?
NTR1 ag: inactive

How did Cc1c(C)c2ccc(OCC(=O)Nc3ccccn3)c(C)c2oc1=O do in these assays?
Platelet DG rel: 52; NTR1 ag: inactive; HIF act: inactive

How did CCc1cccc(C)c1NC(=O)CN1C(=O)NC(C)(CCC(C)C)C1=O (stereo not given) do in these assays?
NTR1 ag: inactive

What do the screens show for `C[C@H](NC(=O)c1[nH]cnc1C(=O)Nc1ccccc1)c1ccccc1`?
NTR1 ag: inactive

How did OCCNc1c2ccccc2nc2ccccc12 do in these assays?
Platelet DG rel: inactive; NTR1 ag: inactive; HIF act: 24

Results for CCOc1ccc(CCNC(=O)c2nnn(CC(=O)Nc3c(C)cc(C)cc3C)c2N)cc1OCC ?
Platelet DG rel: inactive; NTR1 ag: inactive; HIF act: inactive

How did COc1ccccc1C(=O)N/C(=C/c1ccc(Br)cc1)C(=O)NCC(=O)O do in these assays?
Platelet DG rel: inactive; NTR1 ag: inactive; HIF act: inactive

How did COc1ccc(CN2CCNC(=O)C2CC(=O)NC2CCCCC2)c(OC)c1 (stereo not given) do in these assays?
Platelet DG rel: inactive; NTR1 ag: inactive; HIF act: inactive

How did O=C(Nc1ncccc1O)c1ccc2c(c1)OCCO2 do in these assays?
Platelet DG rel: inactive; NTR1 ag: inactive; HIF act: 12

Results for CN1C(=O)c2ccccc2C(C(=O)NCCCN2CCCC2=O)C1c1c[nH]c2ccccc12 (stereo not given) ?
Platelet DG rel: inactive; NTR1 ag: inactive; HIF act: inactive

Results for O=C(NCCCN1CCOCC1)c1ccc(CS(=O)(=O)c2c(Cl)cccc2Cl)o1 ?
Platelet DG rel: inactive; NTR1 ag: inactive; HIF act: inactive

What do the screens show for `CCN(CC)c1ccc(/C=N/NC(=O)c2ccc3nc[nH]c3c2)c(O)c1`?
Platelet DG rel: inactive; NTR1 ag: inactive; HIF act: 95.6

How did COc1ccc(CCNC(=O)c2nnn(CC(=O)Nc3c(C)cc(C)cc3C)c2N)cc1OC do in these assays?
Platelet DG rel: inactive; NTR1 ag: inactive; HIF act: 107

How did CN(C)C(=O)CSc1nc2ccccc2n1Cc1ccccc1 do in these assays?
Platelet DG rel: inactive; NTR1 ag: inactive; HIF act: 367

Results for COc1ccc(CN([C@H](CO)CC(C)C)S(=O)(=O)N(Cc2ccccc2)[C@H](CO)CC(C)C)cc1 ?
NTR1 ag: inactive

What do the screens show for `CCOc1ccc(N2CC(C(=O)NCCc3ccc(F)cc3)CC2=O)cc1` (stereo not given)?
Platelet DG rel: inactive; NTR1 ag: inactive; HIF act: inactive

Results for Cc1ccnc(SCC(=O)N2CCN(C(c3ccccc3)c3ccccc3)CC2)n1 ?
Platelet DG rel: inactive; NTR1 ag: inactive; HIF act: inactive

What do the screens show for `CC(=O)Nc1ccc(S(=O)(=O)Nc2nccs2)cc1`?
Platelet DG rel: inactive; NTR1 ag: inactive; HIF act: inactive

What do the screens show for `C[C@@H]1C=CC(=O)O[C@@H]1c1ccc(C(F)(F)F)cc1`?
Platelet DG rel: inactive; NTR1 ag: inactive; HIF act: inactive

How did O=C(CC1SC(=O)N(c2ccccc2)C1=O)Nc1ccccc1 (stereo not given) do in these assays?
Platelet DG rel: inactive; NTR1 ag: inactive; HIF act: inactive

Results for CCCn1c(=NC(=O)c2c(-c3c(F)cccc3Cl)noc2C)c(C(=O)OCC)cc2c(=O)n3ccccc3nc21 ?
Platelet DG rel: inactive; NTR1 ag: inactive; HIF act: 23

Results for COc1ccc(CN2CCNC(=O)C2CC(=O)NC2CCCC2)c(OC)c1 (stereo not given) ?
Platelet DG rel: inactive; NTR1 ag: inactive; HIF act: 55

How did COC(CN(C(=O)CCl)C(C(=O)NC1CCCCC1)c1ccc(Cl)cc1)OC (stereo not given) do in these assays?
Platelet DG rel: inactive; NTR1 ag: inactive; HIF act: 63.0

Results for COc1ccc(CCNC(=O)CSc2nc(N)c3c(C)c(C)oc3n2)cc1OC ?
Platelet DG rel: 74; NTR1 ag: inactive; HIF act: inactive

How did O=C(N/N=C/c1cc([N+](=O)[O-])ccc1O)c1ccc(COc2ccc3c(c2)CCC3)o1 do in these assays?
Platelet DG rel: inactive; NTR1 ag: inactive; HIF act: inactive

What do the screens show for `CCOC(=O)c1ccc(NC(=O)CCc2ccc(C)o2)cc1`?
Platelet DG rel: 62; NTR1 ag: inactive; HIF act: inactive

How did COCCn1c(-c2ccc(OC)cc2)cnc1SCC(=O)Nc1cc(C)on1 do in these assays?
Platelet DG rel: inactive; NTR1 ag: inactive; HIF act: inactive

What do the screens show for `CCOC(=O)Cn1c(=O)n(Cc2ccccc2)c(=O)c2cccnc21`?
Platelet DG rel: inactive; NTR1 ag: inactive; HIF act: inactive

Results for COCCNC(=O)Cn1cnc2c1c(=O)n(C)c(=O)n2C ?
Platelet DG rel: inactive; NTR1 ag: inactive; HIF act: inactive

What do the screens show for `COc1cc(CNCCCN2CCOCC2)c(Br)cc1OC(C)C`?
Platelet DG rel: inactive; NTR1 ag: inactive; HIF act: inactive

How did Cc1ccc(S(=O)(=O)N2CC[C@@H]2C(=O)O)cc1 do in these assays?
Platelet DG rel: inactive; NTR1 ag: inactive; HIF act: inactive

How did Cc1cccc(NC(=O)CC2SC(=O)N(c3ccccc3)C2=O)c1 (stereo not given) do in these assays?
Platelet DG rel: 67; NTR1 ag: inactive; HIF act: inactive

Results for O=C(CCNC(=O)c1ccccc1Cl)NCCc1ccc(C(F)(F)F)cc1 ?
Platelet DG rel: inactive; NTR1 ag: inactive; HIF act: inactive

What do the screens show for `CC(C)(C)NS(=O)(=O)c1ccc(NC(=O)Cc2ccccc2[N+](=O)[O-])cc1`?
Platelet DG rel: inactive; NTR1 ag: inactive; HIF act: inactive

What do the screens show for `CCN(CC(=O)NCc1ccc(Cl)cc1)C(=O)CCOc1ccccc1C`?
Platelet DG rel: inactive; NTR1 ag: inactive; HIF act: inactive

How did COc1ccc(Nc2cc(C(=O)NCc3cccnc3)c3ccccc3n2)c(OC)c1 do in these assays?
Platelet DG rel: inactive; NTR1 ag: inactive; HIF act: inactive

What do the screens show for `COc1ccccc1N1CCN(C(=O)c2ccc(Br)s2)CC1`?
Platelet DG rel: inactive; NTR1 ag: inactive

What do the screens show for `CCN(CC)c1ccc(/C=N/NC(=O)OC)c(O)c1`?
NTR1 ag: inactive

Results for COC(=O)Nc1c(-c2ccccc2)nc2ccc(C)cn12 ?
Platelet DG rel: inactive; NTR1 ag: inactive; HIF act: inactive

What do the screens show for `N/C(=N\OC(=O)c1ccc([N+](=O)[O-])cc1Cl)c1ccccn1`?
Platelet DG rel: inactive; NTR1 ag: inactive; HIF act: inactive

What do the screens show for `N#C/C(=C\c1cn[nH]c1-c1ccc(Cl)cc1)C(=O)NC1CC1`?
Platelet DG rel: inactive; NTR1 ag: inactive; HIF act: inactive

How did Cc1cc(-c2nnnn2-c2cc(Cl)cc(Cl)c2)no1 do in these assays?
Platelet DG rel: inactive; NTR1 ag: inactive; HIF act: 13

What do the screens show for `OCCNc1nc2ccccc2nc1NCCO`?
Platelet DG rel: inactive; NTR1 ag: inactive; HIF act: inactive

Results for N/C(=N\OC(=O)c1ccccc1Cl)c1ccncc1 ?
Platelet DG rel: inactive; NTR1 ag: inactive; HIF act: inactive
